# From PubChem BioAssay AID1159580 (chemical genetic matrix, 2015)
# The campaign covered roughly 5,500 compounds. About 2,000 (36%) were called active. Inconclusive results (about 18%) are left out. The list shows a part of the results. Unmarked numbers belong to inactive results. Cut-off read from the data, not from the text of the source: active = normalized growth mostly below about 0.91 (no sharp cut-off); inconclusive = no clear call, values can overlap the other calls; inactive = mostly above about 0.92.
# Experiment: chemical genetic growth profiling, strain panel (AID 1159580);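 note: tested at 20 µM; growth read once vehicle control cultures reached saturation at 30 °C; 1 = growth at the plate median or of vehicle wells; lower values mean less growth of the strain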
# Conditions: growth OD
# [1] = S. cerevisiae deletion strains, locus YAL013W, strain DEP1, hits give low values
# [2] = S. cerevisiae deletion strains, locus YBR229C, strain ROT2, hits give low values
# [3] = S. cerevisiae deletion strains, locus YDL101C, strain DUN1, hits give low values
# [4] = S. cerevisiae deletion strains, locus YDR150W, strain NUM1, hits give low values
# [5] = S. cerevisiae deletion strains, locus YEL061C, strain CIN8, hits give low values
# [6] = S. cerevisiae deletion strains, locus YGR078C, strain PAC10, hits give low values
# [7] = S. cerevisiae deletion strains, locus YHR030C, strain SLT2, hits give low values
# [8] = S. cerevisiae deletion strains, locus YHR087W, strain rtc3, hits give low values
# [9] = S. cerevisiae deletion strains, locus YJR043C, strain POL32, hits give low values
# [10] = S. cerevisiae deletion strains, locus YJR075W, strain HOC1, hits give low values
# [11] = S. cerevisiae deletion strains, locus YLR039C, strain RIC1, hits give low values
# [12] = S. cerevisiae deletion strains, locus YLR058C, strain SHM2 (second series), hits give low values
# [13] = S. cerevisiae deletion strains, locus YLR085C, strain ARP6, hits give low values
# [14] = S. cerevisiae deletion strains, locus YLR262C, strain YPT6, hits give low values
# [15] = S. cerevisiae deletion strains, locus YML094W, strain GIM5, hits give low values
# [16] = S. cerevisiae deletion strains, locus YMR219W, strain ESC1, hits give low values
# [17] = S. cerevisiae deletion strains, locus YMR263W, strain SAP30, hits give low values
# [18] = S. cerevisiae deletion strains, locus YNL153C, strain GIM3, hits give low values
# [19] = S. cerevisiae deletion strains, locus YNL298W, strain CLA4 (second series), hits give low values
# [20] = S. cerevisiae deletion strains, locus YNL322C, strain KRE1, hits give low values
# [21] = S. cerevisiae deletion strains, locus YNR030W, strain Alg12, hits give low values
# [22] = S. cerevisiae deletion strains, locus YPL055C, strain LGE1, hits give low values
# [23] = S. cerevisiae deletion strains, locus YPL241C, strain CIN2, hits give low values
# [24] = S. cerevisiae deletion strains, locus YPR135W, strain CTF4, hits give low values
# [25] = S. cerevisiae strains, strain wild type, hits give low values
smiles,measurement,setting,value
FC(F)(F)c1cc(-c2ccco2)nc2cc(-c3ccco3)nn12,normalized growth,[1],0.869 (active)
same,normalized growth,[2],0.908 (active)
same,normalized growth,"S. cerevisiae deletion strains, locus YCL061C, strain MRC1, hits give low values",0.98
same,normalized growth,[3],0.972
same,normalized growth,[4],0.889
same,normalized growth,[5],0.97
same,normalized growth,[6],0.958
same,normalized growth,[7],0.722
same,normalized growth,[8],0.935
same,normalized growth,"S. cerevisiae deletion strains, locus YJL187C, strain SWE1, hits give low values",0.973
same,normalized growth,[9],0.881 (active)
same,normalized growth,[10],0.903
same,normalized growth,[11],0.729 (active)
same,normalized growth,[12],0.96
same,normalized growth,[13],0.829
same,normalized growth,[14],0.883
same,normalized growth,[15],0.889
same,normalized growth,[16],1
same,normalized growth,[17],0.899 (active)
same,normalized growth,[18],0.949
same,normalized growth,[19],0.859
same,normalized growth,[20],0.997
same,normalized growth,[21],0.798 (active)
same,normalized growth,[22],0.851
same,normalized growth,[23],0.844 (active)
same,normalized growth,[24],0.594 (active)
same,normalized growth,[25],0.988
FC(F)(F)c1c2c(nc3cc(-c4ccco4)nn13)CCC2,normalized growth,"S. cerevisiae deletion strains, locus YAR019C, strain CDC15, hits give low values",0.965
same,normalized growth,"S. cerevisiae deletion strains, locus YBL105C, strain PKC1, hits give low values",0.973
same,normalized growth,"S. cerevisiae deletion strains, locus YBR135W, strain CKS1, hits give low values",0.964
same,normalized growth,"S. cerevisiae deletion strains, locus YBR136W, strain MEC1, hits give low values",0.971
same,normalized growth,"S. cerevisiae deletion strains, locus YBR160W, strain CDC28, hits give low values",0.975
same,normalized growth,"S. cerevisiae deletion strains, locus YDL017W, strain CDC7, hits give low values",0.971
same,normalized growth,"S. cerevisiae deletion strains, locus YDL028C, strain MPS1, hits give low values",0.971
same,normalized growth,[3],0.967
same,normalized growth,"S. cerevisiae deletion strains, locus YDL108W, strain KIN28, hits give low values",0.967
same,normalized growth,"S. cerevisiae deletion strains, locus YDL132W, strain cdc53, hits give low values",0.96
same,normalized growth,"S. cerevisiae deletion strains, locus YDL214C, strain PRR2, hits give low values",0.9
same,normalized growth,"S. cerevisiae deletion strains, locus YDR052C, strain DBF4, hits give low values",0.966
same,normalized growth,"S. cerevisiae deletion strains, locus YDR054C, strain cdc34, hits give low values",0.952
same,normalized growth,"S. cerevisiae deletion strains, locus YDR226W, strain ADK1, hits give low values",0.968
same,normalized growth,"S. cerevisiae deletion strains, locus YDR477W, strain SNF1, hits give low values",0.882
same,normalized growth,"S. cerevisiae deletion strains, locus YER123W, strain YCK3, hits give low values",0.858
same,normalized growth,"S. cerevisiae deletion strains, locus YER133W, strain GLC7, hits give low values",0.912
same,normalized growth,"S. cerevisiae deletion strains, locus YFL009W, strain cdc4, hits give low values",0.968
same,normalized growth,"S. cerevisiae deletion strains, locus YFL029C, strain CAK1, hits give low values",0.96
same,normalized growth,"S. cerevisiae deletion strains, locus YFR003C, strain YPI1, hits give low values",0.976
same,normalized growth,"S. cerevisiae deletion strains, locus YFR019W, strain FAB1, hits give low values",0.959
same,normalized growth,"S. cerevisiae deletion strains, locus YFR028C, strain CDC14, hits give low values",0.969
same,normalized growth,"S. cerevisiae deletion strains, locus YGR040W, strain KSS1, hits give low values",0.875
same,normalized growth,"S. cerevisiae deletion strains, locus YGR052W, strain FMP48, hits give low values",0.942
same,normalized growth,"S. cerevisiae deletion strains, locus YGR092W, strain DBF2, hits give low values",0.815
same,normalized growth,[7],0.702 (active)
same,normalized growth,"S. cerevisiae deletion strains, locus YHR079C, strain IRE1, hits give low values",0.891
same,normalized growth,"S. cerevisiae deletion strains, locus YHR082C, strain KSP1, hits give low values",0.896
same,normalized growth,"S. cerevisiae deletion strains, locus YHR205W, strain SCH9, hits give low values",0.825
same,normalized growth,"S. cerevisiae deletion strains, locus YIL147C, strain SLN1, hits give low values",0.971
same,normalized growth,"S. cerevisiae deletion strains, locus YJL095W, strain BCK1, hits give low values",0.819
same,normalized growth,"S. cerevisiae deletion strains, locus YJL128C, strain PBS2, hits give low values",0.92
same,normalized growth,"S. cerevisiae deletion strains, locus YJL157C, strain FAR1, hits give low values",0.869
same,normalized growth,"S. cerevisiae deletion strains, locus YJR016C, strain ILV3, hits give low values",0.973
same,normalized growth,"S. cerevisiae deletion strains, locus YJR066W, strain TOR1 (second series), hits give low values",0.987
same,normalized growth,"S. cerevisiae deletion strains, locus YJR066W, strain TOR1, hits give low values",0.833
same,normalized growth,"S. cerevisiae deletion strains, locus YKL048C, strain ELM1, hits give low values",0.941
same,normalized growth,"S. cerevisiae deletion strains, locus YKL067W, strain YNK1, hits give low values",0.879
same,normalized growth,"S. cerevisiae deletion strains, locus YKL101W, strain HSL1, hits give low values",0.928
same,normalized growth,"S. cerevisiae deletion strains, locus YKL193C, strain SDS22, hits give low values",0.959
same,normalized growth,"S. cerevisiae deletion strains, locus YKL203C, strain TOR2, hits give low values",0.901
same,normalized growth,"S. cerevisiae deletion strains, locus YLR113W, strain HOG1, hits give low values",0.802 (active)
same,normalized growth,"S. cerevisiae deletion strains, locus YLR133W, strain CKI1, hits give low values",0.884
same,normalized growth,"S. cerevisiae deletion strains, locus YLR403W, strain SFP1, hits give low values",0.855
same,normalized growth,"S. cerevisiae deletion strains, locus YML070W, strain DAK1, hits give low values",0.906
same,normalized growth,"S. cerevisiae deletion strains, locus YMR001C, strain CDC5, hits give low values",0.966
same,normalized growth,"S. cerevisiae deletion strains, locus YMR205C, strain PFK2 (second series), hits give low values",0.891
same,normalized growth,"S. cerevisiae deletion strains, locus YMR277W, strain FCP1, hits give low values",0.963
same,normalized growth,"S. cerevisiae deletion strains, locus YNL006W, strain LST8, hits give low values",0.97
same,normalized growth,"S. cerevisiae deletion strains, locus YNL020C, strain ARK1, hits give low values",0.851
same,normalized growth,"S. cerevisiae deletion strains, locus YNL161W, strain CBK1, hits give low values",0.974
same,normalized growth,"S. cerevisiae deletion strains, locus YNL183C, strain NPR1, hits give low values",0.816
same,normalized growth,"S. cerevisiae deletion strains, locus YNL207W, strain RIO2, hits give low values",0.96
same,normalized growth,"S. cerevisiae deletion strains, locus YNL222W, strain SSU72, hits give low values",0.97
same,normalized growth,"S. cerevisiae deletion strains, locus YNL307C, strain MCK1 (second series), hits give low values",0.861
same,normalized growth,"S. cerevisiae deletion strains, locus YOL078W, strain AVO1, hits give low values",0.961
same,normalized growth,"S. cerevisiae deletion strains, locus YOL136C, strain PFK27, hits give low values",0.884
same,normalized growth,"S. cerevisiae deletion strains, locus YOR061W, strain CKA2, hits give low values",0.865
same,normalized growth,"S. cerevisiae deletion strains, locus YOR119C, strain RIO1, hits give low values",0.921
same,normalized growth,"S. cerevisiae deletion strains, locus YOR231W, strain MKK1, hits give low values",0.883
same,normalized growth,"S. cerevisiae deletion strains, locus YOR329C, strain SCD5, hits give low values",0.976
same,normalized growth,"S. cerevisiae deletion strains, locus YPL031C, strain PHO85, hits give low values",0.869
same,normalized growth,"S. cerevisiae deletion strains, locus YPL153C, strain RAD53, hits give low values",0.889
same,normalized growth,"S. cerevisiae deletion strains, locus YPL204W, strain HRR25, hits give low values",0.87
same,normalized growth,"S. cerevisiae deletion strains, locus YPL209C, strain IPL1, hits give low values",0.972
same,normalized growth,"S. cerevisiae deletion strains, locus YPL256C, strain CLN2, hits give low values",0.891
same,normalized growth,"S. cerevisiae deletion strains, locus YPR025C, strain CCL1, hits give low values",0.968
same,normalized growth,"S. cerevisiae deletion strains, locus YPR106W, strain ISR1, hits give low values",0.959
same,normalized growth,"S. cerevisiae deletion strains, locus YPR111W, strain DBF20, hits give low values",0.958
same,normalized growth,"S. cerevisiae deletion strains, strain NNK1, hits give low values",0.959
same,normalized growth,"S. cerevisiae deletion strains, strain TSCII, hits give low values",0.969
Cc1cc(C(F)(F)F)n2nc(-c3ccc(C(C)(C)C)cc3)cc2n1,normalized growth,[1],0.996
same,normalized growth,[2],1.02
same,normalized growth,[3],0.983
same,normalized growth,[4],0.965
same,normalized growth,[5],0.993
same,normalized growth,[6],1.01
same,normalized growth,[7],0.963
same,normalized growth,[8],1.01
same,normalized growth,[9],1.01
same,normalized growth,[10],0.994
same,normalized growth,[11],0.965
same,normalized growth,[12],1
same,normalized growth,[13],0.899
same,normalized growth,[14],0.964
same,normalized growth,[15],0.958
same,normalized growth,[16],0.999
same,normalized growth,[17],1.05
same,normalized growth,"S. cerevisiae deletion strains, locus YMR307W, strain GAS1, hits give low values",0.868
same,normalized growth,[18],1.01
same,normalized growth,[19],0.98
same,normalized growth,[20],0.988
same,normalized growth,[21],0.976
same,normalized growth,"S. cerevisiae deletion strains, locus YOL006C, strain TOP1, hits give low values",0.984
same,normalized growth,[22],1.06
same,normalized growth,[23],0.902
same,normalized growth,[24],1.08
same,normalized growth,[25],0.986
